{
  "source": "PubChem BioAssay",
  "data": [
    {"assay": "compound effects on lung adenocarcinoma cell viability – A549, calcein-AM fluorescence, 48 h, basal, profiling panel (AID 1162); note: test concentration not given here", "settings": "higher = more signal", "values": [
      {"smiles": "COCCOC(=O)N1C(=O)[C@@]2(c3cc(C#CC4(O)CCCCCC4)ccc31)[C@H](C(=O)N1CCN(c3ncccn3)CC1)[C@H]1C(=O)O[C@H](c3ccccc3)[C@H](c3ccccc3)N1[C@@H]2c1ccc(OCCO)cc1", "z-score": 0.514},
      {"smiles": "CS(=O)(=O)CCOC(=O)C1=CC(CCCO)=CC(c2cccs2)N(Cc2cccc(OC(F)(F)F)c2)C=C1C(=O)OCCS(C)(=O)=O", "note": "(centres undefined)", "z-score": 0.0985},
      {"smiles": "N#Cc1ccc(NN2C(C(O)c3cc(C(F)(F)F)cc(C(F)(F)F)c3)C=CC3C(=O)N(c4ccccc4)C(=O)C32)cc1", "note": "(centres undefined)", "z-score": -0.676},
      {"smiles": "COC(=O)C1(C)C=C2C(=C(c3ccccc3)C(=O)C2C)CN1", "note": "(centres undefined)", "z-score": -1.3},
      {"smiles": "COC(=O)CC=C[C@H](C)[C@@H](OCc1ccccc1Br)C(C)C", "z-score": 0.921},
      {"smiles": "CC(=O)OC[C@H]1O[C@H](CCON=C[C@@H](C)[C@H](OCc2ccccc2)C(C)C)C=C[C@@H]1OC(C)=O", "z-score": -0.606},
      {"smiles": "CC(CCN1CCCCc2nc(C)c(C)cc21)=NOC(C)CN1CCCCc2nc(C)c(C)cc21", "note": "(centres undefined)", "z-score": -0.282},
      {"smiles": "CCN1C(=O)[C@H]2[C@H]3[C@H](O)[C@H](O)CC(=NOCc4ccccc4)[C@@H]3CC[C@H]2C1=O", "z-score": 0.391},
      {"smiles": "CC(=O)OC[C@H]1O[C@H](CCON=C(C)CCN2CCc3nc(-c4ccccc4)c(-c4ccccc4)cc3C2)C=C[C@@H]1OC(C)=O", "z-score": 0.396},
      {"smiles": "CN(C)CCCNC(=O)[C@@H]1c2ccccc2C(=O)N(Cc2cc(F)cc(C(F)(F)F)c2)[C@H]1c1ccc(CO)cc1", "z-score": -0.276},
      {"smiles": "CC(CCC(=O)OC[C@H]1O[C@H](C#Cc2ccccc2)C=C[C@@H]1Oc1ccc(C)cc1)=NOC[C@@H](O)[C@H]1O[C@@H]2OC(C)(C)O[C@@H]2[C@H]1O", "z-score": 0.0105},
      {"smiles": "CC(C)N1CC=CC23O[C@@H]4C=CCCOC(=O)C4[C@H]2C(=O)N(CCCCCCO)[C@@H]3C1=O", "note": "(some centres undefined)", "z-score": 0.647},
      {"smiles": "O=C1[C@H]2[C@H]3[C@H](O)[C@H](O)CC(=NOC[C@@H](O)COCc4ccco4)[C@H]3CC[C@H]2C(=O)N1C1CCCCC1", "z-score": -1.03},
      {"smiles": "CO[C@@H]1COC(=O)CCC[C@@H](C)[C@H](OC)COC(=O)CCC[C@H]1C", "z-score": -0.378},
      {"smiles": "O=C1NC(=O)C2C1C=CC(C(O)Cc1ccccc1)N2Nc1ccccn1", "note": "(centres undefined)", "z-score": 0.379},
      {"smiles": "CC(C)(C)OC(=O)CC[C@]1(C(=O)NCc2ccccc2)N=C(c2ccc(OCCCO)cc2)O[C@H]1c1ccccc1", "z-score": -1.02},
      {"smiles": "CC(C)(C)OC(=O)CC[C@]1(C(N)=O)COC(c2ccc(OCCCO)cc2)=N1", "z-score": 0.371},
      {"smiles": "CC(C)CON=C1C[C@@H](O)[C@@H](O)[C@@H]2[C@@H]3C(=O)N(Cc4ccccc4)C(=O)[C@@H]3CC[C@@H]12", "z-score": -0.785},
      {"smiles": "C=CCOC(=O)[C@H]1[C@@H]2C(=O)O[C@@H](c3ccccc3)[C@@H](c3ccccc3)N2[C@@H](c2ccc(OCCOC(=O)[C@H]3C[C@H]4C(=O)N[C@@H](Cc5ccccc5)C(=O)N4[C@H]3c3ccc(O)cc3)cc2)[C@]12C(=O)Nc1ccccc12", "z-score": -0.794},
      {"smiles": "O=C1[C@H]2[C@H]3[C@H](O)[C@H](O)CC(=NOCc4ccccc4)[C@H]3CC[C@H]2C(=O)N1c1ccc(F)cc1F", "z-score": 0.213},
      {"smiles": "COC(=O)C1=C(C)[C@@H](O)[C@@H](C)[C@H](c2c(OC)c(OC)c(C)c(OC)c2OC)O1", "z-score": -0.501},
      {"smiles": "COC(=O)[C@@]1(Cc2ccc(OC)cc2)[C@H]2c3cc(C(=O)N4CCCC4)n(Cc4cc(F)c(F)c(F)c4)c3C[C@H]2CN1C(=O)c1ccccc1", "z-score": -1.19},
      {"smiles": "CC(CCC(=O)OC[C@H]1O[C@H](C#Cc2ccccc2)C=C[C@@H]1Oc1ccc(C)cc1)=NO[C@@H](C)c1cn([C@H](CO)Cc2ccccc2)nn1", "z-score": -0.487},
      {"smiles": "CC(C)NC(=O)[C@@]1(c2ccc([N+](=O)[O-])cc2)CC(=O)N(CC23CC4CC(CC(C4)C2)C3)[C@@H]1c1ccc(CO)cc1I", "z-score": -1.58},
      {"smiles": "COC(=O)[C@H](C)NC(=O)CCC1CC(OC(=O)NCCc2ccc(F)cc2)CC2(CCCC(COC(=O)NCCc3ccc(Cl)cc3)O2)O1", "note": "(some centres undefined)", "z-score": 0.98},
      {"smiles": "C=C(CCCC)C(=O)CC[C@@H](OC(C)=O)c1cccc(OCCO)c1", "z-score": -0.985},
      {"smiles": "CCOC(=O)[C@H](CC(C)C)NC(=O)CCC1CC(OC(=O)NCc2cccc3ccccc23)CC2(CCCC(COC(=O)NCCc3ccccc3OC)O2)O1", "note": "(some centres undefined)", "z-score": -0.571},
      {"smiles": "CCCCCN1CC=CC23O[C@@H]4C=CCOC(=O)[C@@H]4[C@H]2C(=O)N(C(CO)C(C)C)[C@@H]3C1=O", "note": "(some centres undefined)", "z-score": -0.0343},
      {"smiles": "CCOC(=O)[C@H](CC(C)C)NC(=O)CCC1CC(OC(=O)NCc2cccc3ccccc23)CC2(CCCC(COC(=O)NCCN3CCOCC3)O2)O1", "note": "(some centres undefined)", "z-score": 0.609}
    ]}
  ]
}
